Cycloheximide cs: counter-screen hit for Shiga toxin inhibitors, cycloheximide; actives 12% (n = 300,000); cell reporter, cycloheximide protein synthesis inhibition counterscreen; max response, %; in the data active means max response mostly above about 13%, no sharp cut-off; inactive means mostly below about 14%; further: read at 38.3 µM for the half of the compounds with a filed dose; 0% is about no effect
Shiga toxin inh: inhibitors of Shiga toxin in Vero cells; Vero cells, Shiga toxin protein synthesis inhibition reporter; inhibition, % at 38.7 µM; actives 9.2% (n = 290,000); AID 2315; in the data active means inhibition mostly above about 28%, no sharp cut-off; inactive means mostly below about 43%; further: 0% is about no effect
AMA1-RON2 inh: AMA1-RON2 (P. falciparum) interaction inhibition; AlphaScreen AMA1-biotinylated RON2 peptide binding; Potency, µM (highest dose often 58.2 µM), for the others: at the top dose activity change, negative = inhibition, most hits filed as inhibitors; actives 0.2% (n = 360,000); AID 720542; active means well fitted inhibition curve with a large enough effect; inconclusive means small, poorly fitted or top-dose-only effect; inactive means no such curve, though single readings can be large or run the other way;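 further: potency means the concentration at half of the fitted maximal effect; 0% = vehicle wells and -100% = peptide control; nearly all actives have a fitted effect of over 45% in size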
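AMA1 (3D7) with his tag at 25 nM final met compounds first, then biotinylated RON2 peptide at 25 nM; detection used donor plus acceptor beads, 10 µg/mL apiece, read by AlphaScreen after 30 min at room temperature.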
Marburg entry inh: inhibitors of Marburg virus binding or cell entry | Marburg virus pseudotyped entry inhibition, cell reporter | Potency, µM (highest dose often 37.8 µM), inactives show top-dose activity change, negative = inhibition, usual class: inhibitors | actives 1.8% (n = 300,000); calls by dose curve; tested in HEK293 cells; further: potency means the concentration at half of the fitted maximal effect; on the % scale 0 is the no-effect control and ±100 the full control effect
LASV entry inh: blocks Lassa virus binding to or entry into cells | Lassa virus pseudotype entry inhibition, cell reporter | Potency, µM (titrated, usually from 37.9 µM), for inactives: top-dose activity change, negative = inhibition, usual class: inhibitors | actives 1.2% (n = 300,000) | AID 540256; calls by dose curve; tested in HEK293 cells; further: potency means the concentration at half of the fitted maximal effect; on the % scale 0 is the no-effect control and ±100 the full control effect; nearly all actives have a fitted effect of over 50% in size
Active calls of the source: *; ? = inconclusive; . = not tested or not shown; [ ] = dose if it differs, or a comment. This is one part of a sample in which hits are shown more often than they occur.

SMILES	Cycloheximide cs	Shiga toxin inh	AMA1-RON2 inh	Marburg entry inh	LASV entry inh
CSc1nnc(NC(=O)c2cc(=O)c3cc(C)c(C)cc3o2)s1	.	.	.	3.2%[46.1 µM]	?
COC(=O)c1cc(C(=O)Nc2cc(C)ccn2)cc([N+](=O)[O-])c1	12.6	34.9*	0.0%	?	?
COc1ccc(-c2cc(C(=O)N3CCN(c4ccccn4)CC3)c3ccccc3n2)cc1	43.4*	74.7*	-1.6%	?	?
COC(=O)C1=Nc2ccccc2/C1=C\c1c(O)n(-c2ccc(Br)cc2)c(=O)[nH]c1=O	1.4	-12.7	8.5%[11.6 µM]	-17.8%	-1.3%
COC(=O)N/N=C/c1cn(Cc2c(Cl)cccc2Cl)c2ccccc12	-1.8	-3.6	8.3%	?	?
Cc1cccc(N(CC(=O)NCCSCc2ccc(Cl)cc2)S(C)(=O)=O)c1C	.	.	.	?	12.6µM*
CC[C@H](C)[C@H](NC(=O)[C@H](CO)NC(=O)[C@H](C)NC(=O)[C@H](C)NC(=O)[C@H](CCC(N)=O)NC(=O)[C@H](CCCCN)NC(=O)[C@H](CCCN=C(N)N)NC(=O)[C@@H](N)CS)C(=O)N[C@@H](CCCCN)C(=O)N[C@H](C(=O)N[C@@H](C)C(=O)N[C@H](C(=O)N[C@@H](CO)C(=O)O)C(C)C)C(C)C	-5.5	12.8	.	.	.
O=C(COc1ccccc1F)Nc1ccc2nc(SCC(=O)N3CCc4ccccc43)sc2c1	.	.	.	6.7%[46.1 µM]	10.8%[46.1 µM]
COC(=O)c1cc(C(=O)Nc2nc3ccccc3[nH]2)cc([N+](=O)[O-])c1	16.5	48.5*	52.8%	0.7%[46.1 µM]	16.7%
CCNS(=O)(=O)c1ccc(NC(=O)Nc2ccccc2OC)cc1	9.5*	4.1	6.7%	8.8%[46.1 µM]	-15.5%
Cc1ccc(NC(=O)NNC(=O)c2cc3ccccc3cc2O)cc1C	1.7	-7.3	67.6%	.	.
O=C(CSc1nnc(Cc2ccccc2)o1)c1ccccc1	31.7*	24.3	23.5%	6.2%[46.1 µM]	-7.9%[46.1 µM]
N#CCC(=O)N/N=C\c1ccc(OC/C=C/c2ccccc2)cc1	27.4*	30.4	65.5%	13.1%[46.1 µM]	?
COc1ccc(CNC(=O)CSc2nc3cccnc3s2)cc1	15.0*	17.5	1.2%	.	.
Cc1cccc(NC(=S)NNc2ncc(C(F)(F)F)cc2Cl)c1	7.4	-14.0	32.8%	?	18.4µM*
O=C(COc1ccc2ccccc2c1Br)NC(=S)Nc1cccc(CO)c1	50.7*	22.1*	4.4%[2.32 µM]	?	?
O=C(CCc1c[nH]c2ccccc12)NCc1cccc(Cl)c1	-3.9	2.4	-9.3%	14.7%[46.1 µM]	-18.7%[46.1 µM]
C/C(=N/NC(=O)c1cccs1)c1cccc(N)c1	42.7*	87.9*	23.0%	?	6.1%[46.1 µM]
COc1ccc(C2NC(=O)CS2)cc1OC (stereo not given)	-4.0	-16.6	-6.9%	6.4%	21.2%
CCOC(=O)c1ccc(NC(=O)c2nc[nH]c2C(=O)NC[C@@H](C)O)cc1	.	.	105.0%	.	.
COc1ccc(/C(C)=N/N2C(=O)c3ccccc3NC2c2ccc(O)c(OC)c2)cc1 (stereo not given)	13.8*	32.8*	26.1%	.	.
Cc1cccc(/C(N)=N/OC(=O)CCc2ccccc2)c1	31.5*	51.9*	65.5%	15.4%	4.0%
Cc1ccc(C2=NN(C(=S)Nc3ccccc3)C(c3ccco3)C2)cc1 (stereo not given)	38.6*	70.7*	23.9%	3.2%	5.6%
O=C(CCNC(=O)c1ccccc1Cl)Nc1nc2ccccc2[nH]1	.	.	-2.0%	-1.4%	?
O=C(/C=C\c1ccc2c(c1)OCO2)CC1(O)C(=O)Nc2ccccc21 (stereo not given)	6.2	-4.1	10.2%	?	?
SMILES	Cycloheximide cs	Shiga toxin inh	AMA1-RON2 inh	Marburg entry inh	LASV entry inh
CN(C)c1ccc(NC(=O)CSc2nnc(C3CCCCC3)n2N)cc1	23.9*	30.8*	-2.8%	-1.7%[46.1 µM]	19.1%[46.1 µM]
CCOc1ccc(C(=O)Nc2ccc(Cl)cn2)cc1Cl	38.4*	106.4*	4.8%	-9.4%	?
COc1ccc(NC(=O)c2cccc(N3C(=O)C4C5C=CC(C6CC56)C4C3=O)c2)c(OC)c1 (stereo not given)	-3.0	0.5	-4.5%	?	17.8µM*
Fc1ccc(CSc2nnc(-c3cccnc3)o2)cc1	16.7*	30.9	13.4%	.	.
O=C(NCc1ccco1)/C(=C\c1cccnc1)NC(=O)c1ccccc1F	0.1	-12.3	0.0%	4.1%	19.9%
NC(=O)C1=C[C@@H](c2ccc(Br)cc2)C[C@@H](OCCCCO)O1	7.8*	18.6	15.5%	.	.
CCCNC(=O)c1noc2c1CCc1cc(OC)ccc1-2	48.2*	70.9*	2.7%	.	.
O=C(NCc1ccc2c(c1)OCO2)c1ccccc1	6.0	-1.9	-20.2%	23.9%[46.1 µM]	?
COc1ccc(COc2ccc3ccc(=O)oc3c2)cc1	69.0*	70.2*	11.9%	.	.
Cc1ccc(C(CC(=O)O)NC(=O)CN2C(=O)c3ccccc3C2=O)cc1 (stereo not given)	-3.7	-2.3	-3.8%	3.8%[46.1 µM]	-6.5%
CCCCOc1ccc(/C=C/C(=O)Nc2ccc([N+](=O)[O-])cc2C)cc1	0.4	9.8	-17.6%	-6.6%	0.1%
